Compound activity from PubChem BioAssay.
RmlCD inh mix – RmlC/RmlD inhibition, mixture screen | RmlC/RmlD coupled enzyme inhibition, 384-well mixture HTS | inhibition, % at 5.5 µM | hit rate 0.39% among 110,000; in the data active = inhibition above about 30%, passing the limit was not always enough
YopH PTP inh – blocks Yersinia enterocolitica YopH tyrosine phosphatase. fluorescence Ex485/Em525. inhibition, % (no concentration beside the values). hit rate 0.16% among 140,000. AID 898; in the data active = inhibition above about 50%
RmlCD fluor art – shows fluorescent artifact in RmlC/RmlD assay, dose-response counter-screen | AID 1696 | RmlC/RmlD assay fluorescence artifact counter-screen | calls only | hit rate 96% among 360 | shares compounds with RmlCD inh mix; call rule not given here;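 also: compound alone with no enzyme and no substrates present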
An asterisk follows results filed as active; i = inactive; . = not tested or not shown; + = active, no number. A selection: hits, their analogues and other compounds. The true share with any hit is near 0.44%.

SMILES	RmlCD inh mix	YopH PTP inh	RmlCD fluor art
Nc1nc(NC(=O)c2ccccc2)nn1-c1ccccc1	.	-27.6	.
O=C(CCCn1c(=O)[nH]c2ccsc2c1=O)N1CCN(c2ccccn2)CC1	70.0*	6.2	i
CN(C(=O)Nc1ccccc1)C1CCS(=O)(=O)C1 (centres undefined)	-13.1	-8.8	.
Cc1ccc(-n2c(C)cc(C3=NNC(=NC4CC4)SC3)c2C)cc1C	.	-14.4	.
Cn1c(=O)c(-c2ccccc2)nn2c3ccccc3nc12	7.6	-6.9	.
Cc1cc2nnc(SCC(=O)OC(C)C)n2c2ccccc12	-5.7	15.0	.
C=CCOC(=O)C1=C(C)NC(=O)NC1/C=C/c1ccccc1 (centres undefined)	1.1	-41.3	.
COc1cc(-c2nc3ccccn3c2/N=C/c2ccccc2)ccc1O	67.4*	-38.8	+
COc1cccc(-n2c(SCc3cc(=O)oc4cc(O)c(O)cc34)nc3ccccc3c2=O)c1	.	-7.8	.
CC(C)(C)[C@H]1C=C(C(=O)N2CCN(Cc3ccc4c(c3)OCO4)CC2)O[C@@H](OCc2ccc(CO)cc2)C1	-10.4	.	.
COCCN1C(=O)N[C@@H](c2ccco2)C(C(C)=O)=C1C	-9.8	-30.2	.
Cc1nn(-c2ccc(F)cc2)c2sc(C(=O)OC3CCOC3=O)cc12 (centres undefined)	47.4*	-5.2	+
COC(=O)CCC(=O)Nc1ccc(NC(=O)CCC(=O)OC)cc1	-19.8	-45.6	.
O=C(COC(=O)c1cccc(NS(=O)(=O)c2ccc(F)c(F)c2)c1)NC(=O)NC1CCCCC1	.	-46.8	.
Cc1cc(C)c(S(=O)(=O)ON2C(=O)c3ccccc3C2=O)cc1C	146.4*	-30.3	+
Cn1c(N=NC(=O)c2ccccc2)c(O)c2ccccc21	.	-16.9	.
CCc1nc(SCC(=O)Nc2sc(C)c(C)c2C(=O)OC)c2ccccc2n1	10.3	-33.0	.
O=C(O)c1ccc(NC(=S)Nc2ccccc2)cc1	.	-34.5	.
CCOc1cc(C(=S)N2CCOCC2)ccc1OC	2.1	11.8	.
C[C@H](NC(=O)c1nc[nH]c1C(=O)NC1CCN(C(=O)OC(C)(C)C)CC1)C(=O)OCc1ccccc1	-24.7	.	.
CC(C)CN(Cc1c(O)ccc2c3c(c(=O)oc12)CCC3)CC(C)C	95.0*	-111.7	+
N=c1c(C(=O)NCc2ccc(F)cc2)cc2c(=O)n3ccccc3nc2n1Cc1cccnc1	52.7*	-18.5	+
Cc1ccc2nc(-c3ccc(NC(=S)NCCC(C)C)cc3)sc2c1	129.7*	-1.7	+
CN(C)CCNC(=O)c1cc2c(s1)-c1ccccc1OC2	160.6*	-28.7	+
CCC(Sc1nc2c(c(=O)n1CC)SC(C)C2)C(=O)OC (centres undefined)	5.1	-35.5	.
SMILES	RmlCD inh mix	YopH PTP inh	RmlCD fluor art
CC1Cc2ccccc2N1C(=O)c1cc2c(=O)n3ccccc3nc2n1C (centres undefined)	3.7	-32.4	.
O=C(c1ccc([N+](=O)[O-])cc1)n1nc(-c2ccccc2)nc1NCc1ccc(F)cc1	.	-29.0	.
O=C(NCc1ccco1)C1CC(c2cc(C(F)(F)F)cc(C(F)(F)F)c2)=NO1 (centres undefined)	-14.7	.	.
CCc1cc(=O)oc2c(C)c(O)c(CN(C)C)cc12	81.9*	-1.4	+
Cc1cccn2c(=O)c3cc(C#N)c(=N)n(Cc4ccncc4)c3nc12	.	-34.3	.
O=C(c1ccco1)[C@@H]1[C@@H]2C(=O)N(c3ccc(F)cc3)C(=O)[C@@H]2[C@H]2C=Cc3ccccc3N21	.	39.5	.
CC(C)CC(NC(=O)c1ccc(Cl)cc1)C(=O)OCc1cc([N+](=O)[O-])cc2c1OCOC2 (centres undefined)	.	-22.7	.
CCc1cc2c(CN3CCN(CCO)CC3)cc(=O)oc2cc1O	61.0*	-26.0	+
O=C1CCCc2oc3ccc(O)cc3c21	9.6	-0.9	.
O=C(c1ccc(F)cc1)n1c(NCc2ccccc2)n[nH]c1=S	.	.	i
C[C@@H]1CCC[C@]2(O[C@H](CCO)C[C@@H](O)[C@@H]2O)O1	6.2	.	.
O=C(Nc1cccnc1)c1ccccc1O	-7.8	-17.5	.
CCC1=C(OC(=O)N(CC)CC)N2C(=O)OC(=NCCc3c[nH]c4ccccc34)[C@]2(Cc2ccccc2)[C@H]2C1=CC[C@H]1C(=O)N(C)C(=O)[C@H]12	-8.0	.	.
OCC(CO)(CO)N=Cc1c(O)ccc2ccccc12	-4.4	-38.9	.
CCCn1c(-c2cccs2)nc2nc3ccccc3nc21	81.3*	-9.6	+
Cn1c(C(=O)N2CCc3ccccc3C2)cc2c(=O)n3ccccc3nc21	102.9*	-22.3	+
CCOC(=O)c1cc2cc3ccccc3cc2[nH]1	124.6*	-25.9	+
COCCCNC(=O)c1ccc2nc3ccccc3c(=O)n2c1	34.0*	-44.4	+
O=C(Nc1cccnc1)c1coc(=O)c2ccccc12	60.8*	-32.5	+
CN(C)S(=O)(=O)c1ccc(-c2cn3ccccc3n2)cc1	40.4*	-26.7	+
NC(=O)Nc1ccc(C(=O)OCC(=O)Nc2ccc([N+](=O)[O-])cc2C(F)(F)F)cc1	.	-21.3	.
COC(=O)c1nn(-c2ccc3c(c2)CCN3C(C)=O)cc1O	41.0*	-147.5	+
Cc1cc(C)c(C)c(S(=O)(=O)ON2C(=O)c3ccccc3C2=O)c1C	114.1*	-55.9	+
O=c1oc2cc(O)ccc2c2c1CCCC2	126.3*	-17.3	+
O=C(Oc1ccc2c3c(c(=O)oc2c1)CCCC3)c1ccco1	110.2*	-25.3	+
SMILES	RmlCD inh mix	YopH PTP inh	RmlCD fluor art
O=C1C2=C(c3ccccc31)[N+](=O)C1CCCCC1N2[O-] (centres undefined)	2.2	14.5	.
CCN(CC)Cc1c(O)c(Cl)cc2c(C)c(C)c(=O)oc12	67.9*	-16.7	+
O=C1c2ccccc2C(=O)N1CCCN1CCN(CCCN2C(=O)c3ccccc3C2=O)CC1	.	8.0	.
CCCc1ccc(Oc2cc(N3CCOCC3)nc(-c3ccccc3)n2)cc1	10.4	-21.7	.
COC(=O)c1ccc(CNC(=O)COC(=O)C2CCC(C(C)(C)C)CC2)cc1 (centres undefined)	.	-20.1	.
COC(=O)c1c(C)[nH]c(C)c1C(=O)c1ccccc1Cc1ccccc1	31.3	.	.
COc1ccc(/C=C/c2ccccc2)cc1[C@H]1[C@H]2C=CC[C@@H](C)[C@@H]2C(=O)N1Cc1ccccc1	-9.0	.	.
CNC(=O)c1cc2cc(OC)ccc2oc1=O	-0.3	-12.7	.
Cc1ccc2nc(NC(=O)c3cccc(-c4cc5ccccc5oc4=O)c3)sc2c1	41.1*	-11.0	+
CC1=CCC[C@@H]2[C@@](C)(CC/C(C)=C/C(=O)O)[C@H](C)CC[C@@]12C	-12.4	-24.8	.
Cc1ccccc1NC(=O)Nc1nnc(Cc2ccc([N+](=O)[O-])cc2)s1	.	-24.8	.
Cc1cc(C(=O)OCCO)c(C#N)c(N)n1	45.6*	1.9	+
COc1ccc(-c2cc(=NC(CC(C)C)C(=O)O)c3cc(C)ccc3o2)cc1 (centres undefined)	.	-10.3	.
Cn1c(CSc2nc3ccccc3s2)nnc1SCC(=O)NCc1cccnc1	-3.9	-18.3	.
CCCc1nnc(NC(=O)c2ccc(N3C(=O)C4C5C=CC(C5)C4C3=O)cc2)s1 (centres undefined)	-10.6	-21.2	.
CCc1cc(C(=O)N/N=C/c2c(C)[nH]c3ccccc23)cs1	.	-3.8	.
COc1ccc2c(c1)c1ncn(CCCN3CCOCC3)c(=O)c1n2C	105.7*	-5.2	+
Cc1ccc(S(=O)(=O)ON2C(=O)c3ccccc3C2=O)c(C)c1	.	-10.7	.
C=CCOC(=O)C1=C(C)NC(SCC(=O)NC(=O)OCC)=C(C#N)C1c1cccnc1 (centres undefined)	30.3*	-20.5	+
CCOC(=O)c1cc2c(=O)n3cccc(C)c3nc2n(Cc2ccco2)c1=NC(=O)c1ccccc1	36.2*	-10.1	+
CC1CC(C)CN(C(=O)COC(=O)CCc2nc3ccccc3c(=O)[nH]2)C1 (centres undefined)	.	-27.0	.
C=CCOC(=O)C1=C[C@@H](c2csc3ccccc23)[C@H](CCCO)[C@@H](OCC)O1	1.5	.	.
O=C(OCc1cc(=O)n2cc(Br)ccc2n1)c1ccc(Cl)c(S(=O)(=O)NCc2ccccc2)c1	.	-24.8	.
